In assay [1] the test system is Staphylococcus aureus. The following applies: Concentration 20 uM; ASSAY_TEST Inhibition of Bacterial Growth; detection method Absorption (OD600); MEDIA CAMHB; plate type 384well; NBS; CORNING #3640; time 18 hr.
For assay [2], the system named is Escherichia coli. The following applies: Concentration 20 uM; ASSAY_TEST Inhibition of Bacterial Growth; detection method Absorption (OD600); MEDIA CAMHB; plate type 384well; NBS; CORNING #3640; time 18 hr.

Structures are written as SMILES. Entries with a potency or affinity are not part of this list.

On to `CC(COc1ccccc1)NC(C)C(O)c1ccc(O)cc1.Cl` (configuration not stated) [ISOXSUPRINE HYDROCHLORIDE], for which the Inhibition is listed as 10.12% in assay [1] and -2.1% in assay [2].
As to `NCC(=O)CCC(=O)O` [AMINOLEVULINIC ACID], the Inhibition in assay [1] is 8.53%; in assay [2], 5.31%.
For `Cc1occc(=O)c1O` [MALTOL], in that order: 14.12% and 4.13%.
For `Cl.O.c1cnc(N2CCN(Cc3ccc4c(c3)OCO4)CC2)nc1`, in that order: 13.21% and -1.86%.
For `Cc1nccn1CC1CCc2c(c3ccccc3n2C)C1=O` (configuration not stated) [ONDANSETRON] the same measures were 4.05% and 7.33%.
Regarding `CS(=O)(=O)O.Cc1c(O)cccc1C(=O)N[C@@H](CSc1ccccc1)[C@H](O)CN1C[C@H]2CCCC[C@H]2C[C@H]1C(=O)NC(C)(C)C` [NELFINAVIR MESYLATE], the figures for the Inhibition in assay [1] and in assay [2] were 8.63% and 1.35%, respectively.

(Values after ChEMBL document CHEMBL4513141, “CO-ADD screening of NIH (USA) - Clinical Collection” (2021).)
